Measured values reported in the supplement of paper PMC13380429.
A number with no mark means an inactive call.

What follows are molecules tested on Vero E6 infected with SARS-CoV-2 (assay: SARS-CoV-2 infection rate relative to infected DMSO; higher = more infection, active = 60 or less). Settings: 24 h.

SMILES | SARS-CoV-2 infection rate [%]
Cn1cnc2c1c(=O)[nH]c(=O)n2C [theobromine] (10 µM) | 108
CN[C@H](C(=O)N[C@H](C(=O)N(C)[C@H](/C=C(\C)C(=O)O)C(C)C)C(C)(C)C)C(C)(C)c1ccccc1 [taltobulin] (10 µM) | 98
O=C(O)c1ccc(/C=C2\SC(=S)N(c3cccc(C(F)(F)F)c3)C2=O)cc1 (10 µM) | 108
C/C(=C(\CCOP(=O)(O)O)SC(=O)c1ccccc1)N(C=O)Cc1cnc(C)nc1N [benfotiamine] (10 µM) | 112
CC1/C=C/C=C/C=C/C=C/C=C/C=C/C=C/C(OC2O[C@H](C)[C@@H](O)[C@H](N)[C@@H]2O)CC(O)C(C(=O)O)C(O)CC(=O)CC(O)CC(O)CC(O)CC(=O)CCCC(=O)CC(=O)OC1C(C)CC(C)C(O)CC(=O)c1ccc(N)cc1 (some centres undefined) [candicidin] (0.833333 µM) | 100
O=c1ccc2ccc(OCCCCN3CCN(c4cccc5sccc45)CC3)cc2[nH]1 [brexpiprazole] (10 µM) | 98.5
CC1=C(C)C(=O)C(C(CCCCCC(=O)O)c2ccccc2)=C(C)C1=O (centres undefined) [seratrodast] (10 µM) | 100
C[C@]1(COc2ccc(N3CCC(Oc4ccc(OC(F)(F)F)cc4)CC3)cc2)Cn2cc([N+](=O)[O-])nc2O1 [delamanid] (10 µM) | 110
CC(C(=O)O)c1ccc2c(c1)[nH]c1ccc(Cl)cc12 (centres undefined) [carprofen] (10 µM) | 108
